A selection: hits, their analogues and other compounds. The true share with any hit is near 3.5%.
GPR151 ag = activators of human GPR151, primary screen, cell-based, PathHunter beta-arrestin, luminescence; G-protein coupled receptor 151 (Homo sapiens), Q8TDV0; PathHunter beta-arrestin GPR151 cells; activation, % at 11.2 µM; actives 1% (n = 650,000); AID 1508602, 2020; in the data active = activation above about 4.9%;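 note: 0% = median of compound wells and 100% = cells with positive control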
MITF inh = MITF inhibitors, primary screen, biochemical, AlphaScreen, human; Microphthalmia-associated transcription factor (Homo sapiens), O75030; AlphaScreen MITF homodimerization, bead proximity signal; inhibition, % at 2.6 µM; actives 0.91% (n = 650,000); AID 1259374, 2018; in the data active = inhibition above about 50%;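 note: 0% = vehicle wells with protein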
TEAD-YAP block = TEAD-YAP interaction inhibition, primary screen, TEAD-YAP interaction inhibitor project, luminescence, HEK-TIYL cells; TEAD-Gal4/YAP UAS-luciferase luminescence; inhibition, % at 9.12 µM; actives 1.4% (n = 640,000); in the data active = inhibition above about 32%;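 note: 0% = median of test compound wells and 100% = reference inhibitor wells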
FBW7 activator = FBW7 E3 ligase activators, primary screen, biochemical, AlphaScreen, human. F-box/WD repeat-containing protein 7 (Homo sapiens), Q969H0. AlphaScreen FBW7–phospho-cyclin E peptide binding, activator screen. normalized activity (activation), % at 26.1 µM. actives 0.13% (n = 650,000); in the data active = normalized activity above about 1.9%;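 note: purified mutant Fbw7 with reduced substrate affinity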
Target sequence (Q969H0 whole entry, looked up): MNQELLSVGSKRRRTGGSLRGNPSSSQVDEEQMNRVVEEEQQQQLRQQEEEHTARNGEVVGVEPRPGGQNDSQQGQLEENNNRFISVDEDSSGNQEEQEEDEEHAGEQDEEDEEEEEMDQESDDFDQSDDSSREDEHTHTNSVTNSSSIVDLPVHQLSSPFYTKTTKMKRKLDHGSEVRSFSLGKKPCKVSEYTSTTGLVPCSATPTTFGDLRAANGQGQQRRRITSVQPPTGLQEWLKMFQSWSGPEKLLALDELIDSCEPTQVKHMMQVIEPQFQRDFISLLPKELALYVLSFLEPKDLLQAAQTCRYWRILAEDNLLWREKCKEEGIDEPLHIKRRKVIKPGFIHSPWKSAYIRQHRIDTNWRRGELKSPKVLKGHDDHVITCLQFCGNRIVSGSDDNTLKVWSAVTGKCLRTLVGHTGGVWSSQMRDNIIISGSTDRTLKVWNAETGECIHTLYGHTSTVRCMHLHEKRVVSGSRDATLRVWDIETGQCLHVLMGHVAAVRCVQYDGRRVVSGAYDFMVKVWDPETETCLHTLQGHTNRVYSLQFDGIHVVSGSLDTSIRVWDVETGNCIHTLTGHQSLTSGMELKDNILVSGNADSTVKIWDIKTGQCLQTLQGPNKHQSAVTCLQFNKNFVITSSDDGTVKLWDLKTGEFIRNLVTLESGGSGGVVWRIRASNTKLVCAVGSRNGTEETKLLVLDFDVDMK
* hit, by the source's call; . = no result shown.

SMILES	GPR151 ag	MITF inh	TEAD-YAP block	FBW7 activator
CC(=O)c1ccc(NC2=C(Cl)C(=O)c3ccccc3C2=O)cc1	-1	2	49*	0
CCSCCOC(=O)C1=C(C)NC(=O)CC1c1ccccc1C(F)(F)F (centres undefined)	0	4	-10	0
COc1ccc(CSc2n[nH]c(C)n2)cc1	0	7	64*	0
N#Cc1ccccc1Nc1cc(NC(=O)Cc2ccc([N+](=O)[O-])cc2)ncc1C(F)(F)F	-2	15	40*	0
Cn1cccc1CN1CCN(Cc2ccc(Br)cc2)CC1	1	45	-8	0
C=CCOC(=O)c1[nH]c2c(c1C)C(=O)CC(c1ccco1)C2 (centres undefined)	0	12	51*	0
CC(=O)Nc1ccc(OC(=O)c2ccc([N+](=O)[O-])c(C)c2)cc1	4	3	1	1
Cn1nnc2c(N3CCN(S(=O)(=O)c4ccccc4Cl)CC3)ncnc21	-1	-11	38*	0
COc1ccc(NC(=O)c2ccc(Oc3ccc(C(F)(F)F)cc3[N+](=O)[O-])cc2)cc1	-1	5	-1	0
COCCN1CCCc2ccc(NS(=O)(=O)c3ccc(C)c(C)c3)cc21	-1	-6	7	0
N#Cc1ccc(OCC(=O)N2C(=O)c3ccccc3S2(=O)=O)cc1	0	1	9	0
C=CCN=C1NN=C(c2cc(C)n(CCOC)c2C)CS1	-7	5	95*	0
CNC(=O)Cn1nc(-c2ccc(C)cc2)c2ccccc2c1=O	2	7	-4	0
CCCCC[C@@H](O)/C=C/[C@@H]1[C@H](C/C=C\CCCC(=O)O)[C@@H](O)C[C@H]1O	-1	13	.	.
CC1=CC2=NC(=O)/C(=C\c3ccc(-c4ccccc4Cl)o3)C(=N)N2O1	1	8	3	0
O=C(Nc1cccc(-c2nc3ccccc3s2)c1)c1cc([N+](=O)[O-])ccc1Cl	-1	13	36*	0
CC(=O)Oc1ccc(/C=N/NC(=O)Nc2ccccc2)cc1	-7	5	-71	0
COc1cccc(NC(=O)Cn2c(C)cc(=O)c3cccc(OC)c32)c1	3	6	49*	1
CC(C)=CC(=O)Nc1nnc(SCC(=O)Nc2cc(C)on2)s1	0	-2	-23	0
COc1ccc(C2=Nn3c(nnc3-c3ccc(OC)cc3)SC2)cc1	1	0	49*	0
CN1CCCCC1C(=O)N/N=C/c1c(O)ccc2ccccc12 (centres undefined)	2	84*	78*	0
O=[N+]([O-])c1ccccc1/C=C/CN1CCSCC1	1	40	-6	0
CC1Oc2cccnc2N(Cc2ccc(Cl)cc2)C1=O (centres undefined)	0	-3	6	0
O=S1(=O)C=C(Sc2nc3ccccc3s2)c2ccccc21	-1	-1	61*	0
CCCNC(=O)CCS(=O)(=O)c1nc(-c2ccc(OC)cc2)cc(C(F)(F)F)n1	0	3	10	2.1*
SMILES	GPR151 ag	MITF inh	TEAD-YAP block	FBW7 activator
COc1ccccc1OCC(=O)Nc1cccc(C(=O)O)c1	-7	-9	36*	0
Cc1occc1-c1nn(CC(=O)NC2CC2)c(=O)o1	0	6	4	0
O=C(CN1C(=O)c2cccc([N+](=O)[O-])c2C1=O)Oc1ccc2ccc(=O)oc2c1	0	1	3	0
CC1CCN(S(=O)(=O)c2ccc(NC(=O)/C=C/c3ccc4c(c3)OCO4)cc2)CC1	0	13	44*	0
CNC(=O)c1ccccc1Nc1cc(Nc2ccc(N3CCOCC3)cc2OC)ncc1C	-1	13	44*	0
COc1cccc(/C=N/N2C(=O)CSC2=S)c1O	0	77*	-13	-2
Cc1cc2c(cc1C)C(c1ccccc1C)CC(=O)N2 (centres undefined)	0	5	6	0
Cc1ccc(-c2nc(-c3cccs3)no2)cc1[N+](=O)[O-]	-1	2	-21	0
COc1ccc(OCC2c3cc(OC)c(OC)cc3CCN2C(=O)c2ccc([N+](=O)[O-])cc2)cc1 (centres undefined)	0	-17	-11	0
NC(=O)c1ccc(-c2nc(Nc3ccc(Oc4ccccc4)cc3)c3ncn(-c4ccsc4)c3n2)cc1	0	15	5	0
Cc1ccc(N2CCN(C(=O)Cc3nn(C)c(=O)c4ccccc34)CC2C)cc1 (centres undefined)	0	5	38*	0
COc1ccc(C2(CC(=O)NCCN3CCNC3=O)CC(=O)N(C3CCCC3)C2=O)cc1 (centres undefined)	1	2	-2	0
CNC(=O)c1ccccc1NC(=O)c1cccc(S(=O)(=O)NC)c1	-1	11	13	0
Cc1nc2ccccc2n1CC(O)COc1ccc2ccccc2c1Br (centres undefined)	-1	6	45*	0
CCN(CC)c1ccc(/C=N/NC(=O)c2ccc(F)cc2)c(O)c1	-1	-5	73*	0
CN(C)CCN1C(=O)CC(CC(=O)N2CC3CCC2C3)(c2ccccc2F)C1=O (centres undefined)	0	-1	4	0
COc1ccccc1-c1ccnc(Nc2ccc(S(N)(=O)=O)cc2)n1	1	68*	34*	1
COc1ccc(-c2nnc3sc(NC(=O)c4ccccc4C)nn23)cc1	2	-5	-2	0
Cc1cccc(C)c1NC(=O)CSc1nnc(/N=C/N(C)C)s1	0	15	3	0
Cc1nc2ccccc2n1CC(O)COc1ccc(C(C)C)cc1 (centres undefined)	0	-3	48*	0
O=C(NCc1ccccc1F)C1CN(c2nc3ccccc3s2)C1	1	2	-36	0
O=C(CSc1nc2[nH]ncc2c(=O)n1-c1cccc(C(F)(F)F)c1)Nc1ccc2c(c1)OCCO2	0	8	27	0
COc1ccccc1-c1nc2sc3c(c2c(=O)o1)CCCC3	3	-3	68*	0
CC1CCCCN1CCCNc1nc2ccccc2c2nc(-c3cccnc3)nn12 (centres undefined)	0	18	50*	1
CC(C)(C)c1ccc(S(=O)(=O)Nc2cc(-c3c(O)ccc4ccccc34)c(O)c3ccccc23)cc1	-1	14	-1	1
O=C(NCc1cccc2[nH]ccc12)c1cc(COc2c(F)cccc2F)on1	-1	6	-15	0
CC(C)Nc1ncnc2c1cnn2-c1ccc(Cl)cc1	0	18	56*	0
CCOCCOC(=O)c1[nH]c2c(c1C)C(=O)CC(c1ccc(OC)c(OC)c1)C2 (centres undefined)	0	9	21	0
CC(C)n1cnc2c(NCc3cccnc3)nc(NC3CCN(Cc4ccccc4)CC3)nc21	1	8	-2	0
CSc1sccc1/C=N/Nc1ccc([N+](=O)[O-])cc1	-1	11	-19	2.1*
